In the library only some 21% were active in any assay of this set; here they are far more common.
Shiga inhibitor: A qHTS for Small Molecule Inhibitors of Shiga Toxin; Vero cells, Shiga toxin protein synthesis inhibition reporter; hit rate 9.2% among 290,000; AID 2315, 2010; inhibition, % at 38.7 µM; in the data active = inhibition mostly above about 28%, no sharp cut-off; inactive = mostly below about 43%
Pf growth 48h: Primary qHTS for delayed death inhibitors of the malarial parasite plastid, 48 hour incubation. P. falciparum luciferase growth in erythrocytes, 48 h. Potency, µM (titrated, usually from 28.7 µM), actives largely listed as inhibitors. hit rate 5.9% among 310,000
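Luciferase-expressing P. falciparum in infected erythrocytes (2% hematocrit, 0.1% parasitemia final) in RPMI 1640/0.5% Albumax were exposed to compound for 48 hours at 37 C, 5% CO2; growth read as luminescence.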
CHX counter: Cycloheximide Counterscreen for Small Molecule Inhibitors of Shiga Toxin | cell reporter, cycloheximide protein synthesis inhibition counterscreen | max response, % | hit rate 12% among 300,000 | AID 2314, 2010; in the data active = max response mostly above about 13%, no sharp cut-off; inactive = mostly below about 14%; also: read at 38.3 µM for the half of the compounds with a filed dose
Pf growth 96h: Primary qHTS for delayed death inhibitors of the malarial parasite plastid, 96 hour incubation. hit rate 6.9% among 320,000. P. falciparum luciferase reporter growth, 96 h. Potency, µM (highest dose often 28.7 µM), most hits filed as inhibitors. AID 504834, 2011
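Erythrocytes infected with luciferase-expressing P. falciparum were dispensed at 2% hematocrit and 0.05% parasitemia (final), then incubated with compounds 96 hours at 37 C in 5% CO2. Luminescence after detection reagent addition reported growth.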
Sm TGR inh: qHTS Assay for the Inhibitors of Schistosoma Mansoni Peroxiredoxins | hit rate 3% among 360,000 | Potency, µM (top dose mostly 114 µM), hits mostly inhibitors | Schistosoma mansoni thioredoxin glutathione reductase (TGR), Q962Y6 | AID 485364, 2010 | purified TGR, DTNB reduction, TNB absorbance 405 nm; also: nearly all actives have a fitted effect of over 60% in size
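First, TGR (20 nM dispensed) and NADPH were mixed with compound. Second, a 15 min room-temperature incubation followed. Third, further NADPH and then DTNB were added to start the reaction. Finally, TNB absorbance was monitored kinetically.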
NS1 function inh: qHTS Assay for Inhibitors of Influenza NS1 Protein Function. Potency, µM (series often up to 46.1 µM). hit rate 0.4% among 270,000; calls by dose curve; also: actives are rising curves; nearly all actives have a fitted effect of over 50% in size
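Growth recovery, yeast-based: influenza A NS1 expressed in S. cerevisiae causes slow growth, and suppressors are detected by OD600. The parent strain without NS1 is used as positive control.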
Each line names hits and unclear results; the compound was inactive in the other large screens. Unless noted, calls follow the shape of the dose curve; as a rule, active = well fitted curve in the direction sought with a large enough effect; inconclusive = small, poorly fitted or top-dose-only effect, or another doubt; inactive = no such curve, though single readings can be large; an effect the other way counts as inactive or inconclusive.

CN(C)/C=C(\C#N)C(=O)N/N=C/c1ccc(Cl)cc1	none (no result: NS1 function inh)
COCCN1C(=O)C(CC(=O)Nc2ccc(C(=O)O)cc2)SC1=Nc1ccccc1 (centres undefined)	Sm TGR inh inconclusive
COc1nc(Nc2ccc([N+](=O)[O-])cc2)nc(NC2CCCCC2)n1	Shiga inhibitor 77.9, CHX counter 42.9 (no result: NS1 function inh)
Cc1cccc(CSc2nc(N)c(C#N)c(-c3cccs3)c2C#N)c1	Pf growth 48h 13.1µM, Pf growth 96h inconclusive
COc1ccc(Cl)cc1N(C)C(=O)Cc1noc2ccc(C)cc12	none (no result: Shiga inhibitor, Pf growth 48h, CHX counter, Pf growth 96h, NS1 function inh)
CNC(=S)N1CCN(c2ccc(Cl)c(Cl)c2)CC1	none
CCOC(=O)N1CCC(NC(=O)C2CCCCN2S(=O)(=O)c2ccc(F)cc2)CC1 (centres undefined)	Pf growth 96h 1µM, NS1 function inh inconclusive (no result: Pf growth 48h)
CC(C)CN(C)Cc1c(C(=O)N2CCc3ccccc3C2)nc2ccc(Cl)cn12	Pf growth 48h 7.4µM, Pf growth 96h inconclusive
CCOc1ccc(/C=N/NS(=O)(=O)c2ccc(C)cc2)cc1OC	none
COc1cccc(N2CCN(C(=O)c3cc4c(OC)c(OC)c(OC)cc4[nH]3)CC2)c1	Pf growth 96h 7.38µM (no result: Pf growth 48h)
COc1ccc(C(=O)NC(=S)NNC(=O)Cc2cccs2)cc1	Shiga inhibitor 55, CHX counter 18
COc1ccc(NC(=S)NC(=O)/C=C/c2ccco2)cc1	Shiga inhibitor 101, CHX counter 43, Sm TGR inh 10µM (no result: NS1 function inh)
CC(C)c1ccc(C(=O)Nc2ccc(-c3nc4ccccc4s3)c(Cl)c2)cc1	none (no result: Shiga inhibitor, Pf growth 48h, CHX counter, Pf growth 96h, NS1 function inh)
CC(C)c1ccc(NC(=O)c2ccc(CN3CC(=O)N4CCCCC4C3=O)cc2)cc1 (centres undefined)	none (no result: Shiga inhibitor, Pf growth 48h, CHX counter, Pf growth 96h, NS1 function inh)
O=C(COc1cccnc1[N+](=O)[O-])NCCc1ccc(F)cc1	none (no result: Sm TGR inh)
Cc1ccc(C)c(Cn2c(=O)n(CCCCCC(=O)NCc3ccc4c(c3)OCO4)c(=O)c3sccc32)c1	none (no result: Shiga inhibitor, Pf growth 48h, CHX counter, Pf growth 96h, NS1 function inh)
COc1ccc(NC(=O)CSc2nccn2Cc2ccccc2)c(OC)c1	none
COc1ccc(S(=O)(=O)N(Cc2ccccc2)Cc2nc(-c3ccccc3)no2)cc1	Pf growth 48h 13µM (no result: Pf growth 96h)
O=C(NCc1cccnc1)Nc1ccc(Br)cc1	CHX counter 30, Pf growth 96h inconclusive
COc1cccc(C(C(=O)NC2CCCC2)N(C(=O)c2ccco2)c2ccccc2F)c1OC (centres undefined)	Pf growth 48h 8.28µM
Cc1cn(C(=O)C(C)N2C(=O)c3ccccc3C2=O)c(C)n1 (centres undefined)	none (no result: Pf growth 48h)
CCOC(=O)c1cc(CC)sc1N1C(=O)CC(Sc2ncccc2C(=O)O)C1=O (centres undefined)	Sm TGR inh 25µM (no result: NS1 function inh)
O=C(NC1CCCC1)c1cc2c(ccc3ccccc32)o1	Shiga inhibitor 60, CHX counter 44 (no result: Pf growth 48h)
COc1ccc(N2C(=O)C3CCCN3C2c2ccc(C)o2)cc1 (centres undefined)	none
